Measured values reported in the supplement of paper PMC10849652.
About 7,900 targets were measured; listed, in parts, are those with a hit and a random draw of the rest. About 0.6% of all pairs of compound and target were hits.

Experiments:
Assay in all cases: log2 fold change, soluble protein after heating vs DMSO (PISA); higher = thermal stabilisation; K562 cells, 10 uM, 30 min; active = over 0.2 and 3.5 SD of the protein, either way, in both replicates (recomputed)
[1] = compound: CC1=C(C=C(C=C1)NC(=O)C2=CC(=CC=C2)C(C)(C)C#N)NC3=CC4=C(C=C3)N=CN(C4=O)C
In short: (§1)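 K562 cells at 2×10^6 cells/mL were exposed to 10 μM compound for 30 min, then aliquots were heated for 3 min across 48°C-58°C, pooled, and extracted in PBS containing 0.5% NP-40 at 4°C. The supernatant after 21,000xg for 90 min was taken as soluble protein and measured by TMTpro 16plex LC-MS/MS with channel sums equalised. Thermal stability is reported relative to control samples, with values from duplicates. Fold changes are given on a log2 scale.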

[2] = compound: CC1=C(C=C(C=C1)NC(=O)C2=CC(=CC=C2)N(C)C)NC(=O)C3=CC=C(C=C3)O
In short: as §1

[3] = compound: CC1=CC=C(C=C1)SC2=C3C=C(SC3=CN=C2)C(=O)N
In short: as §1

[4] = compound: CC1=NC(=CC=C1)C2=C(N=C(N2)C(C)(C)C)C3=CC4=NC=CN=C4C=C3
In short: as §1

[5] = compound: CCCCN(Cc1ccc(C(=O)NO)cc1)C(=O)Nc1ccccc1 [Nexturastat A]
In short: as §1

[6] = compound: CCCS(=O)(=O)Nc1ccc(F)c(C(=O)c2c[nH]c3ncc(-c4ccc(Cl)cc4)cc23)c1F [vemurafenib]
In short: as §1

[7] = compound: CCCS(=O)(=O)Nc1ccc(F)c(C(=O)c2c[nH]c3ncc(Cl)cc23)c1F
In short: as §1

[8] = compound: CCCc1cc(C)[nH]c(=O)c1CNC(=O)c1cc(-c2ccnc(N3CCN(C)CC3)c2)cc2c1cnn2C(C)C
In short: as §1

[9] = compound: CCN(CC)Cc1ccc2cc(COC(=O)Nc3ccc(C(=O)NO)cc3)ccc2c1 [givinostat]
In short: as §1

[10] = compound: CCN(CCCOc1ccc2c(Nc3cc(CC(=O)Nc4cccc(F)c4)[nH]n3)ncnc2c1)CCOP(=O)(O)O [barasertib]
In short: as §1

Sequence of UniProt Q9NXE4 (Q9NXE4 whole entry, looked up): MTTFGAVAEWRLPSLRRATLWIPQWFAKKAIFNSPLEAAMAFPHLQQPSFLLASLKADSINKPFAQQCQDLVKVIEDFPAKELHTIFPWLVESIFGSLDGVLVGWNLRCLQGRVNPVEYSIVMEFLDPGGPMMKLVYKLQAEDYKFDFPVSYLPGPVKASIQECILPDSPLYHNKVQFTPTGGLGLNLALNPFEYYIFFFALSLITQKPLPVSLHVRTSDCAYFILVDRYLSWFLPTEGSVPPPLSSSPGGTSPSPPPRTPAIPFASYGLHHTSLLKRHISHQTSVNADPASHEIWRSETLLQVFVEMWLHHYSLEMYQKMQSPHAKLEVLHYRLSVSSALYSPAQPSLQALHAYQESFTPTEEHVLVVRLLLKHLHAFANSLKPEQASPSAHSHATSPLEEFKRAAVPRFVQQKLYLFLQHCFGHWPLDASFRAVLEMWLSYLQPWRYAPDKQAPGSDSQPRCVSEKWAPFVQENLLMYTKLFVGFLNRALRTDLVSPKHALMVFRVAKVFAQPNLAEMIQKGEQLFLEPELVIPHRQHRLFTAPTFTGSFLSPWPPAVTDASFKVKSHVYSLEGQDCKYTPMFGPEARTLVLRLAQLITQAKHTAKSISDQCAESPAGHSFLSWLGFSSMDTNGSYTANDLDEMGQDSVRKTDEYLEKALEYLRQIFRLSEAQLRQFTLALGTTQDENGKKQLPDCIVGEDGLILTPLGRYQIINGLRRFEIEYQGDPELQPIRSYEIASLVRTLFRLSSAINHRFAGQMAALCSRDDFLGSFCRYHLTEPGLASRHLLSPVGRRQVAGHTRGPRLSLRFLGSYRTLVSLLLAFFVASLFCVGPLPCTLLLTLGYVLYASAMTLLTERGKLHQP
Sequence of UniProt Q92797 (Q92797 whole entry, looked up): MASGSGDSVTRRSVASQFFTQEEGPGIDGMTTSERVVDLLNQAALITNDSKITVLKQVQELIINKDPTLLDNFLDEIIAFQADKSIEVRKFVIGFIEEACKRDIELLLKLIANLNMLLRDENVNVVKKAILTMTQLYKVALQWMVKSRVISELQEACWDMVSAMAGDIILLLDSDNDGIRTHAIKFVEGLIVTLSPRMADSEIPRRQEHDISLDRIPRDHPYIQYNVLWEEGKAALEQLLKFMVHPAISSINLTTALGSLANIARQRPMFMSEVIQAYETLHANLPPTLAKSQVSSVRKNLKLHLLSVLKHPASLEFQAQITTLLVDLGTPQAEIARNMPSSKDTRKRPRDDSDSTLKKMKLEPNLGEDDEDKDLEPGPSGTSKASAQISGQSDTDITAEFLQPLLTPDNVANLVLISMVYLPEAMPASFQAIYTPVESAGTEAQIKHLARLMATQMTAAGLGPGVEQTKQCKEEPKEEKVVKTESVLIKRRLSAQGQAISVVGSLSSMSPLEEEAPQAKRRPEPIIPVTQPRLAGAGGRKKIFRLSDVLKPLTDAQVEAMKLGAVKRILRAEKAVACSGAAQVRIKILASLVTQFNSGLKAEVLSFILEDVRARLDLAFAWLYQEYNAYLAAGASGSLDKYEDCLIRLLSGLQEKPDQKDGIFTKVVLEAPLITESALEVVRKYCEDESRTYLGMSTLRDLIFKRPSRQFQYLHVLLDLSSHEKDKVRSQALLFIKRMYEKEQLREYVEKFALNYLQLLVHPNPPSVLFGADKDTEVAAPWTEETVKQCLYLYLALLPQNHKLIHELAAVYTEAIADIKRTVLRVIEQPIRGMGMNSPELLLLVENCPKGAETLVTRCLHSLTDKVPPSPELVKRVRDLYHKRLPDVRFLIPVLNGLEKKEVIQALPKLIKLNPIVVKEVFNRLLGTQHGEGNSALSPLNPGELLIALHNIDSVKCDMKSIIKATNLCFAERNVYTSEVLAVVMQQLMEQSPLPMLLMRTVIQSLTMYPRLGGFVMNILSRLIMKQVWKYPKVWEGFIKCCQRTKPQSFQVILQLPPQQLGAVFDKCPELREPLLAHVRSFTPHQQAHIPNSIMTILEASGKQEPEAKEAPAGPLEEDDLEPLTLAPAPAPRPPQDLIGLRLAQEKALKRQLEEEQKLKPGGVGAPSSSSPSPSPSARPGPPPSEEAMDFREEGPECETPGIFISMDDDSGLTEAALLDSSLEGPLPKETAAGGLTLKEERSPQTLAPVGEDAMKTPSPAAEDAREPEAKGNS
Sequence of UniProt Q8NBW4 (Q8NBW4 whole entry, looked up): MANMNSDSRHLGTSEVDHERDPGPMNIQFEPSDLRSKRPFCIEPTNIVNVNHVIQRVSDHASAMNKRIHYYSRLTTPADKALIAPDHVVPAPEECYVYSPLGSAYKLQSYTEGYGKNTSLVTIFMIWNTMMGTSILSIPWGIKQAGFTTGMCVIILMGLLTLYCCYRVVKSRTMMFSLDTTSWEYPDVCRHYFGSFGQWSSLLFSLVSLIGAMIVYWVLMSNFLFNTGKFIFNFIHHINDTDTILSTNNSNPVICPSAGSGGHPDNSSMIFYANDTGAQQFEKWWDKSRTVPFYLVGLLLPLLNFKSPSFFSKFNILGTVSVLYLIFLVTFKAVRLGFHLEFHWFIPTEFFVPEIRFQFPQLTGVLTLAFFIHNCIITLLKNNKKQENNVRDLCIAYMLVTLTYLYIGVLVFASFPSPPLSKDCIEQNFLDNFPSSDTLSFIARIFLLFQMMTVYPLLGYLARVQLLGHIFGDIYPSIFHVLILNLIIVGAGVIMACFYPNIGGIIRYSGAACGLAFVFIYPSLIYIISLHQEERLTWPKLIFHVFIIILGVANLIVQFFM
Sequence of UniProt Q66K14 (Q66K14 whole entry, looked up): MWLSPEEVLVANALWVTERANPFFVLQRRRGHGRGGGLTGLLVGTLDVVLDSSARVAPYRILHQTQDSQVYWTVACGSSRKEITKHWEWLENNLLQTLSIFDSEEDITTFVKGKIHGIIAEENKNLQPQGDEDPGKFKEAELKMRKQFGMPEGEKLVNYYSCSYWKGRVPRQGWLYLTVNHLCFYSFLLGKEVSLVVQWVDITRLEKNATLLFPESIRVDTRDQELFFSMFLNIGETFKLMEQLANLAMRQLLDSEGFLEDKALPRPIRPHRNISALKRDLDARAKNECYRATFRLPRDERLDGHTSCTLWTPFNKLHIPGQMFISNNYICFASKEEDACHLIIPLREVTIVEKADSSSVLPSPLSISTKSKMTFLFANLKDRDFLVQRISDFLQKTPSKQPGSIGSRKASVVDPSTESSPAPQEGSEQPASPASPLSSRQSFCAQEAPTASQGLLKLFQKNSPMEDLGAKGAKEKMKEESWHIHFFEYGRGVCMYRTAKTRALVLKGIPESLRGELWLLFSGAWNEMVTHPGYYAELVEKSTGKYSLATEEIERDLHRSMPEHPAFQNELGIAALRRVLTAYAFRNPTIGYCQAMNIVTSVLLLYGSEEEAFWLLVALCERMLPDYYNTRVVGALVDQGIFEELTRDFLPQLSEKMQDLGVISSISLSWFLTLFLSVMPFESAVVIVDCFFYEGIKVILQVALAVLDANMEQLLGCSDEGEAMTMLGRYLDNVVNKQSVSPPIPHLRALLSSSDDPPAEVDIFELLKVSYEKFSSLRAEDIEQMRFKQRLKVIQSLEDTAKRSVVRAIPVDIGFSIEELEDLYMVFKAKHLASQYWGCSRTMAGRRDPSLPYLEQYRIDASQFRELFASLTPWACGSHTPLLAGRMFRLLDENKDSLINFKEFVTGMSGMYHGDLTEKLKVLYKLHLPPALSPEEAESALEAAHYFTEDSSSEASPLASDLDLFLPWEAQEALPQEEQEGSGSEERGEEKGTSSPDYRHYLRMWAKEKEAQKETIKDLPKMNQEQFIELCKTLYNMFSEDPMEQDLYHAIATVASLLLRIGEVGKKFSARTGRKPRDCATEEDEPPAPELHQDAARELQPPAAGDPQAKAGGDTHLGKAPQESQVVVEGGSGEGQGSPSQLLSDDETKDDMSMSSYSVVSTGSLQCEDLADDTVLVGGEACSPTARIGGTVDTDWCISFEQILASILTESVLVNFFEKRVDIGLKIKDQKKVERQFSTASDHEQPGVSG
Sequence of UniProt Q9Y5X1 (Q9Y5X1 whole entry, looked up): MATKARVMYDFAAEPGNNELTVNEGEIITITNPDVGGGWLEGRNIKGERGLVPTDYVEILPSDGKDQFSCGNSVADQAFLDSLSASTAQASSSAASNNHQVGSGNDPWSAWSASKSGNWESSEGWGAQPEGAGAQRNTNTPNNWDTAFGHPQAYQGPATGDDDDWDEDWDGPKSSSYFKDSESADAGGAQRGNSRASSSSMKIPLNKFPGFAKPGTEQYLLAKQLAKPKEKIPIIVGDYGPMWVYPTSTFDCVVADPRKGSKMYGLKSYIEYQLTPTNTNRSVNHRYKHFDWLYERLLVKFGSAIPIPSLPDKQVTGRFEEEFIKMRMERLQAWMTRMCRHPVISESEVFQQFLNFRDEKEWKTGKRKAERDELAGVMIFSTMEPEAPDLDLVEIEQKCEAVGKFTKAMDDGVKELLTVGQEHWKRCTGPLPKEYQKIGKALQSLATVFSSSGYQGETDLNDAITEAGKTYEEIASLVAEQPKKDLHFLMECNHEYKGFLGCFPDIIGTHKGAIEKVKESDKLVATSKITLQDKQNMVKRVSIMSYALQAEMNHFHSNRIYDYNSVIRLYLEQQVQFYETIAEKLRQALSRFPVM
Sequence of UniProt Q96CW6 (Q96CW6 whole entry, looked up): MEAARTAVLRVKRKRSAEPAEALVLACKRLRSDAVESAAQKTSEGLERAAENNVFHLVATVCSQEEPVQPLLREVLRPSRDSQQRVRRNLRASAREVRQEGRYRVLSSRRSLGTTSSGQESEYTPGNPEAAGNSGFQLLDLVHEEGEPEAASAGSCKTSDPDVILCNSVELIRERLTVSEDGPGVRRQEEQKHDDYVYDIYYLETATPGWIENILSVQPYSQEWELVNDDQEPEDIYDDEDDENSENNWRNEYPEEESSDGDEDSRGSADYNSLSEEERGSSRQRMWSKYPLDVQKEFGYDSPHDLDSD
Sequence of UniProt Q9UNL2 (Q9UNL2 whole entry, looked up): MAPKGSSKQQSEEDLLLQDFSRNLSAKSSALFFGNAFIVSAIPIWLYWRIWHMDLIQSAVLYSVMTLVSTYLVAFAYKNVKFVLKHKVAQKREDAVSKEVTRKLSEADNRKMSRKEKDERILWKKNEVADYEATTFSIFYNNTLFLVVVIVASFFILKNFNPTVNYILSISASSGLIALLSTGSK

| Target | log2 fold change [1] | log2 fold change [2] | log2 fold change [3] | log2 fold change [4] | log2 fold change [5] | log2 fold change [6] | log2 fold change [7] | log2 fold change [8] | log2 fold change [9] | log2 fold change [10] |
| --- | --- | --- | --- | --- | --- | --- | --- | --- | --- | --- |
| SRC isoform 2 (UniProt P12931) | -0.006 (inactive) | 0.022 (inactive) | -0.016 (inactive) | -0.06 (inactive) | -0.075 (inactive) | 0.068 (inactive) | 0.069 (inactive) | -0.06 (inactive) | -0.091 (inactive) | -0.01 (inactive) |
| TIMM29 (UniProt Q9BSF4) | -0.007 (inactive) | -0.015 (inactive) | -0.023 (inactive) | -0.102 (inactive) | -0.037 (inactive) | -0.031 (inactive) | 0.033 (inactive) | 0 (inactive) | 0.014 (inactive) | 0.004 (inactive) |
| SLC38A9 (UniProt Q8NBW4) | 0.075 (inactive) | 0.007 (inactive) | -0.05 (inactive) | 0.023 (inactive) | 0.088 (inactive) | -0.036 (inactive) | -0.012 (inactive) | -0.105 (inactive) | 0.021 (inactive) | -0.006 (inactive) |
| SPG11 (UniProt Q96JI7) | -0.384 (inactive) | 0.068 (inactive) | -0.063 (inactive) | -0.182 (inactive) | 0.359 (inactive) | -0.415 (inactive) | -0.008 (inactive) | -1.21 (inactive) | 0.023 (inactive) | 0.029 (inactive) |
| SUPT16H (UniProt Q9Y5B9) | 0.082 (inactive) | -0.081 (inactive) | 0.01 (inactive) | 0.102 (inactive) | -0.019 (inactive) | 0.186 (inactive) | 0.093 (inactive) | 0.061 (inactive) | 0.223 (inactive) | 0.187 (inactive) |
| SLC30A10 (UniProt Q6XR72) | 0.028 (inactive) | -0.102 (inactive) | 0.131 (inactive) | 0.001 (inactive) | -0.545 (active) | -0.031 (inactive) | -0.073 (inactive) | -0.086 (inactive) | -0.002 (inactive) | -0.025 (inactive) |
| SYMPK (UniProt Q92797) | 0.042 (inactive) | -0.004 (inactive) | 0.05 (inactive) | 0.005 (inactive) | -0.103 (inactive) | 0.119 (inactive) | 0.212 (inactive) | 0.051 (inactive) | 0.145 (inactive) | 0.042 (inactive) |
| SLC38A2 (UniProt Q96QD8) | 0.118 (inactive) | 0.026 (inactive) | 0.067 (inactive) | 0.062 (inactive) | -0.133 (inactive) | 0.032 (inactive) | 0.096 (inactive) | -0.107 (inactive) | -0.014 (inactive) | -0.039 (inactive) |
| SLIRP (UniProt Q9GZT3) | 0.175 (inactive) | 0.008 (inactive) | -0.035 (inactive) | 0.039 (inactive) | 0.286 (inactive) | 0.028 (inactive) | -0.031 (inactive) | 0.214 (inactive) | 0.113 (inactive) | 0.019 (inactive) |
| SPAST (UniProt Q9UBP0) | -0.032 (inactive) | -0.05 (inactive) | 0.049 (inactive) | 0.029 (inactive) | -0.047 (inactive) | 0.068 (inactive) | 0.021 (inactive) | 0.062 (inactive) | 0.074 (inactive) | 0.045 (inactive) |
| SURF2 (UniProt Q15527) | 0.022 (inactive) | -0.007 (inactive) | 0.035 (inactive) | -0.027 (inactive) | 0.033 (inactive) | -0.037 (inactive) | -0.002 (inactive) | -0.029 (inactive) | 0.013 (inactive) | 0.035 (inactive) |
| SMAD2 (UniProt Q15796) | 0.036 (inactive) | -0.034 (inactive) | 0.01 (inactive) | 0.052 (inactive) | -0.382 (inactive) | -0.016 (inactive) | 0.04 (inactive) | -0.027 (inactive) | 0.047 (inactive) | 0.047 (inactive) |
| TFB2M (UniProt Q9H5Q4) | -0.017 (inactive) | 0 (inactive) | 0.008 (inactive) | 0.086 (inactive) | -0.077 (inactive) | 0.035 (inactive) | 0.073 (inactive) | -0.058 (inactive) | 0.017 (inactive) | 0.048 (inactive) |
| TARBP1 (UniProt Q13395) | 0.069 (inactive) | 0.001 (inactive) | 0.002 (inactive) | -0.01 (inactive) | 0.016 (inactive) | 0.036 (inactive) | -0.062 (inactive) | -0.067 (inactive) | -0.017 (inactive) | 0.023 (inactive) |
| SPINDOC (UniProt Q9BUA3) | 0.157 (inactive) | 0.037 (inactive) | -0.074 (inactive) | -0.139 (inactive) | -0.014 (inactive) | 0.113 (inactive) | 0.11 (inactive) | -0.013 (inactive) | -0.127 (inactive) | 0.129 (inactive) |
| SLC9A6 isoform 2 (UniProt Q92581) | -0.035 (inactive) | 0.024 (inactive) | -0.002 (inactive) | -0.012 (inactive) | -0.061 (inactive) | 0.024 (inactive) | 0 (inactive) | -0.063 (inactive) | -0.01 (inactive) | 0.018 (inactive) |
| SSR3 isoform 2 (UniProt Q9UNL2) | -0.032 (inactive) | 0.123 (inactive) | -0.014 (inactive) | 0.022 (inactive) | -0.103 (inactive) | 0.11 (inactive) | -0.011 (inactive) | -0.075 (inactive) | -0.042 (inactive) | 0.017 (inactive) |
| SNX9 (UniProt Q9Y5X1) | 0.018 (inactive) | -0.031 (inactive) | -0.002 (inactive) | 0.03 (inactive) | 0.048 (inactive) | 0.006 (inactive) | 0.041 (inactive) | -0.027 (inactive) | -0.099 (inactive) | 0.007 (inactive) |
| TBC1D9B (UniProt Q66K14) | -0.028 (inactive) | 0.116 (inactive) | 0.05 (inactive) | -0.032 (inactive) | 0.361 (active) | 0.095 (inactive) | 0.048 (inactive) | -0.189 (inactive) | 0.002 (inactive) | 0.04 (inactive) |
| SNW1 (UniProt Q13573) | -0.035 (inactive) | 0.041 (inactive) | -0.017 (inactive) | 0 (inactive) | 0.074 (inactive) | -0.04 (inactive) | -0.017 (inactive) | -0.045 (inactive) | -0.041 (inactive) | -0.02 (inactive) |
| SPPL2B (UniProt Q8TCT7) | -0.097 (inactive) | 0.004 (inactive) | 0.089 (inactive) | 0.041 (inactive) | 0.029 (inactive) | -0.05 (inactive) | -0.018 (inactive) | 0.021 (inactive) | 0.048 (inactive) | 0 (inactive) |
| SLC7A6OS (UniProt Q96CW6) | -0.065 (inactive) | -0.033 (inactive) | -0.042 (inactive) | -0.075 (inactive) | -0.031 (inactive) | -0.015 (inactive) | 0.013 (inactive) | -0.025 (inactive) | 0.017 (inactive) | 0.01 (inactive) |
| STAT5B (UniProt P51692) | -0.165 (inactive) | -0.102 (inactive) | 0.222 (inactive) | 0.111 (inactive) | 0.014 (inactive) | 0.046 (inactive) | 0.08 (inactive) | 0.101 (inactive) | 0.145 (inactive) | 0.113 (inactive) |
| SMPD4 isoform 4 (UniProt Q9NXE4) | 0.022 (inactive) | -0.011 (inactive) | 0.075 (inactive) | 0.112 (inactive) | 0.075 (inactive) | 0.02 (inactive) | 0.058 (inactive) | -0.034 (inactive) | 0.066 (inactive) | 0.13 (inactive) |
| SRPRB (UniProt Q9Y5M8) | 0.096 (inactive) | -0.051 (inactive) | 0.025 (inactive) | 0.092 (inactive) | -0.035 (inactive) | 0.061 (inactive) | 0.073 (inactive) | 0.035 (inactive) | -0.127 (inactive) | 0.027 (inactive) |
| SPG21 (UniProt Q9NZD8) | -0.108 (inactive) | -0.157 (inactive) | -0.003 (inactive) | 0.057 (inactive) | 0.016 (inactive) | 0.044 (inactive) | -0.044 (inactive) | 0.057 (inactive) | -0.014 (inactive) | 0.026 (inactive) |
| SLC38A7 (UniProt Q9NVC3) | 0.092 (inactive) | 0.009 (inactive) | 0 (inactive) | 0.094 (inactive) | -0.04 (inactive) | 0.042 (inactive) | 0.012 (inactive) | -0.002 (inactive) | 0.008 (inactive) | -0.012 (inactive) |
